Assay outcomes: PubChem, National Center for Advancing Translational Sciences (NCATS)
An excerpt weighted towards active compounds, which were near 3.2% of everything screened.
AmpC inh detg = qHTS Inhibitors of AmpC Beta-Lactamase (assay with detergent) | P00811 | AmpC hydrolysis of nitrocefin, absorbance 480 nm, 0.01% Triton | Potency, µM (titrated, usually from 114 µM), inactives show at the highest dose activity change, negative = inhibition, actives largely listed as inhibitors | 0.041% of 370,000 active | AID 485294, 2010;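 further: 0% = no-compound wells and -100% = no-enzyme wells; nearly all actives have a fitted effect of over 25% in size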
Target sequence (P00811 whole entry, looked up): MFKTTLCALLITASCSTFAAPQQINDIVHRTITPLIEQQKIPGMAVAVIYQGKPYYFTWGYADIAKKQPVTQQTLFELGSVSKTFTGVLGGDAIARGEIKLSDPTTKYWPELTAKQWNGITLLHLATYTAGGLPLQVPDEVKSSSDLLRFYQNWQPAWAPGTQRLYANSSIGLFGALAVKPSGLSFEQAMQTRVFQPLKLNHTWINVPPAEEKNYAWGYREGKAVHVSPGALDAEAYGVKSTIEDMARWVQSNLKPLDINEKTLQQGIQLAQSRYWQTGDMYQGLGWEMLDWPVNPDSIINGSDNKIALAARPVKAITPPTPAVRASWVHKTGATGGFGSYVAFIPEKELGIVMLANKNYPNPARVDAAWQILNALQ
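20 mM phosphate pH 7.0 + 0.01% (detergent screen) or 0.0001% Triton X-100; 5.3 nM AmpC reagent; cpd preinc 15 min RT; nitrocefin (800 uM stock) to start; A480 q20 s × 4 min; Activity was normalised to no-enzyme and no-compound control wells.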
AMA1 RON2 block = qHTS for Inhibitors of AMA1-RON; Towards Development of Antimalarial Drug Lead: Primary Screen; Plasmodium falciparum AMA1 (3D7) - RON2 peptide interaction; AlphaScreen AMA1-biotinylated RON2 peptide binding; Potency, µM (highest dose often 58.2 µM), without a hit: top-dose activity change, negative = inhibition, usual class: inhibitors; 0.2% of 360,000 active; AID 720542, 2013;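 further: 0% = vehicle wells and -100% = peptide control; nearly all actives have a fitted effect of over 45% in size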
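AMA1 (3D7) with his tag at 25 nM final met compounds first, then biotinylated RON2 peptide at 25 nM; detection used donor plus acceptor beads, 10 µg/mL apiece, read by AlphaScreen after 30 min at room temperature.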
Sm TGR block = qHTS Assay for the Inhibitors of Schistosoma Mansoni Peroxiredoxins | Potency, µM (doses to about 114 µM), without a hit: at the highest dose activity change, negative = inhibition, hits mostly inhibitors | purified TGR, DTNB reduction, TNB absorbance 405 nm | 3% of 360,000 active | AID 485364, 2010 | Schistosoma mansoni thioredoxin glutathione reductase (TGR), Q962Y6; further: nearly all actives have a fitted effect of over 60% in size
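TGR 20 nM + NADPH 100 uM (dispensed conc.), cpd preinc 15 min RT; start with NADPH (500 uM addition) then DTNB (15 mM addition). Kinetic TNB absorbance, 405 nm filter. Four-parameter Hill fit across titration.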
AmpC no deterg = qHTS Inhibitors of AmpC Beta-Lactamase (assay without detergent) | P00811 | AmpC nitrocefin hydrolysis, absorbance 480 nm, 0.0001% Triton | Potency, µM (top dose mostly 57.1 µM), inactives show at the top dose activity change, negative = inhibition, actives largely listed as inhibitors | 0.52% of 330,000 active | AID 485341, 2010;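 further: plate controls were no compound for no effect and no enzyme for full effect; nearly all actives have a fitted effect of over 20% in size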
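AmpC (5.3 nM in the dispensed reagent) in 20 mM phosphate pH 7.0 with 0.01% (detergent screen) or 0.0001% Triton X-100 was preincubated with compounds for 15 min at room temperature. Nitrocefin was then added from an 800 uM solution, and hydrolysis was followed at 480 nm.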
RE007 growth inh = qHTS Assay for Inhibitors of the HIV-1 protein Vpr. S. pombe RE007 Vpr strain, BacTiter-Glo ATP luminescence, 24 h. Potency, µM (top dose mostly 92.2 µM), for inactives: at the top dose activity change, negative = less growth, usual class: inhibitors. 0.21% of 360,000 active; active means well fitted falling curve with a large enough effect; inconclusive means small, poorly fitted or top-dose-only effect; inactive means no such curve, though single readings can be large or run the other way; further: nearly all actives have a fitted effect of over 50% in size
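Fission yeast strain RE007, carrying one chromosomally integrated HIV-1 vpr copy, was seeded at OD 0.01 in PMG+AL medium with 23 nL pinned compound. After 24 h at 30 °C and 99% humidity, viability was read by BacTiter-Glo luminescence.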
The depositor's hits bear a star; ? = inconclusive; . = no result shown; ! = not active in a repeat; [ ] = dose if it differs, or a comment. Unless noted, the call rests on the fitted dose curve; in most records, active means well fitted curve in the direction sought with a large enough effect; inconclusive means small, poorly fitted or top-dose-only effect, or another doubt; inactive means no such curve, though single readings can be large; an effect the other way counts as inactive or inconclusive. Unless noted, on the % scale 0 is the no-effect control and ±100 the full control effect; potency means the concentration at half of the fitted maximal effect.

SMILES | AmpC inh detg | AMA1 RON2 block | Sm TGR block | AmpC no deterg | RE007 growth inh
CC(=O)c1c(C)oc2ccc(N(C(C)=O)S(=O)(=O)c3ccc(Br)cc3)cc12 | . | 10% | . | . | -12%
CN1CCN(/N=C/c2nc(-c3ccc(Cl)cc3)n3ccccc23)CC1 | 9% | 5%[2.32 µM] | ? | 69% | -1%
CN(C)c1ccc(C(=O)Nc2sc(Nc3ccccc3)nc2C(N)=O)cc1 | 17% | . | -1% | . | .
CSc1nc(O)c(C(c2ccc(C)cc2)c2c(O)nc(SC)[nH]c2=O)c(=O)[nH]1 | 11% | 5% | 45µM* | 2% | -8%
Cc1c([N+](=O)[O-])c(C(=O)N2CCCC2)nn1C | -11% | 2% | 1% | -10% | 1%
CCOC(=O)c1[nH]c(C)c(/C(O)=C2\C(=O)C(=O)N(CCN(C)C)C2c2ccco2)c1C (centres undefined) | 7% | 7% | 56µM* | -8% | -3%
Cc1cc(NC(=O)CCn2c(=O)c3cccn3c3cccnc32)ccc1Br | 11% | . | 6% | . | .
CCn1c(=O)cc(SCC(=O)NCCc2cc(OC)ccc2OC)c2ccccc21 | 8% | . | 2% | . | .
COc1cccc2oc3cc(C#CC4(O)CCCCC4)ccc3c(=O)c12 | ? | -7% | -28% | 235% | 0%
CC(=O)c1ccc(-c2nnc(CCC(=O)N(C)Cc3cccc4cnccc34)o2)s1 | 6% | -8% | 40µM* | 11% | -19%
CN(Cc1ccccc1C#N)S(=O)(=O)c1cccs1 | -10% | 4% | 7% | -17% | -8%
COc1cccc(Nc2nc(N)nc(CCl)n2)c1 | 4% | 7% | 20µM* | -26% | 3%
CCOc1ccc(N2C(=O)C3ON(c4ccccc4)C(c4ccco4)C3C2=O)cc1 (centres undefined) | 2% | ? | ? | -35% | 8%
Cc1[nH]c2ccccc2c1C(c1ccncc1)N1CCN(c2ccccc2F)CC1 (centres undefined) | ? | -17% | 3.5µM* | 28% | 7%
Cc1ccccc1CNCCCSc1nnnn1C | 18% | . | -3% | . | .
COCCCNC(=O)CCc1nnc(Cc2ccc(-c3ccccc3)cc2)o1 | -5% | 5% | -12% | 117% | 19%
CCn1cc2nc(SCc3cc(C)ccc3C)n(CCc3ccccc3)c(=O)c2n1 | 5% | . | 17% | . | .
Cc1ccc(CNS(=O)(=O)c2c(C(=O)N3CCCCC3)c(C)n(C)c2C)o1 | -10% | -1% | 35µM* | 0% | 4%
O=[N+]([O-])c1ccccc1C=NN1CCCCCC1 | . | 18µM* | . | . | -22%
CCC(=O)OCOc1ccc(/C=C2/CCC(CN(C)C)C2=O)cc1 (centres undefined) | . | -8% | . | . | 8.9µM*
COc1ccc(-n2ccnc(NCc3cccs3)c2=O)cc1 | 0% | . | ? | . | .
CN(c1ccccc1C(=O)NCC1CCCO1)S(C)(=O)=O (centres undefined) | 1% | -4% | -5% | 0.16µM* | -7%
COc1ccc(C2/C(=C(/O)c3cnn(-c4ccccc4)c3C)C(=O)C(=O)N2CCN(C)C)cc1OC (centres undefined) | . | -7% | . | . | 4%
Cc1ccc(-c2c(CN3CCN(c4cccc(C)c4C)CC3)csc2C)cc1 | 11% | . | 7% | . | .
CCc1nn(CC(=O)N2CCN(c3cccc(C(F)(F)F)c3)CC2)c(=O)c2cccn12 | 3% | . | -13% | . | .
SMILES | AmpC inh detg | AMA1 RON2 block | Sm TGR block | AmpC no deterg | RE007 growth inh
CC1=C(c2ccc(Cl)cc2)[N+](=O)C(C)(C)N1[O-] | ? | -2% | 20µM* | -4% | -9%
O=S(=O)(c1ccc(Cl)cc1)c1cc(O)ccc1O | -1% | 2% | 11µM* | -39% | -1%
COc1ccc(Cl)cc1NC(=O)c1cc(=O)c2cc(C)cc(C)c2o1 | 12% | . | -3% | . | .
Cc1ccc(N2C(=O)NC(=O)C3(Cc4ccccc4N4CCN(c5ccccc5)CC43)C2=O)cc1 (centres undefined) | -12% | 0% | 18µM* | -24% | 23%
CCN1CCN(Cc2cc(C(C)(C)C)c(O)c(C(C)(C)C)c2)CC1 | 2% | . | 2.8µM* | -6% | .
CN(C)CCNC(=O)/C(=C/c1ccc(-c2cccc([N+](=O)[O-])c2)o1)NC(=O)c1ccccc1 | 0% | -8% | 4% | 29% | -20%
Oc1ccc(Cl)cc1C1=Nc2ccccc2N=C(c2cccc(Br)c2)C1 | 0% | . | -2% | . | .
CCOc1ccc(N2C(=O)C(Cl)=C(N3CCOCC3)C2=O)cc1 | -1% | -4% | 22µM* | -8% | 25%
CCc1nc2ccc(C(=O)NCc3ccccc3C)cc2nc1CC | 7% | . | 12% | . | .
C=CCOC(=O)C1=C(C)NC(=O)NC1c1ccc(N(C)C)cc1 (centres undefined) | 5% | -11% | 45µM* | -2% | -11%
Cc1ccc(C2=[N+]([O-])C3(CCCCC3=O)N(O)C2(C)C)cc1 (centres undefined) | 7% | 0% | ? | -18% | 8%
Cc1cccc(NC(=O)CN2C(=O)N/C(=C\c3ccc(-c4cccc(C(=O)O)c4)o3)C2=O)c1 | 7% | -3% | 56µM* | -39% | 2%
O=C(Nc1cccc(S(=O)(=O)N2CCCCC2)c1)c1ccc(S(=O)(=O)C(F)F)cc1 | -14% | -13% | 2% | 22µM* | 3%
COc1cc(NS(=O)(=O)c2cc3c(cc2C)N(C)CCO3)cc(OC)c1OC | 26% | . | 6% | . | .
CN(C)c1ccc(CN(Cc2ccco2)C(=O)c2ccc(C(C)(C)C)cc2)cc1 | 17% | . | 13% | . | .
CCOC(=O)C1CCN(C(c2ccc(SC)cc2)c2c(O)cc(C)n(Cc3ccco3)c2=O)CC1 (centres undefined) | 16% | . | 5µM* | . | .
CC(C)N(C(=O)c1cc2c(Cl)nc3ccccc3c2s1)C1CCCCC1 | -9% | . | 1% | . | .
CCOC(=O)C1CCN(C2=C(NS(=O)(=O)c3ccc(Br)cc3)C(=O)c3ccccc3C2=O)CC1 | 0% | 13µM* | -25% | -13% | -19%
